# Measured values as given in PubChem BioAssay AID1345083 (National Center for Advancing Translational Sciences (NCATS), 2018).
# Hit rate of the full screen: of about 94,000 compounds, about 6,200 (6.6%) were called active. Not shown: some 31% with an inconclusive outcome. Only a selection was taken, and actives are over-represented in it overall. Unmarked numbers belong to inactive results. Calls follow the shape of the dose curve; as a rule, active = well fitted inhibition curve with a large enough effect; inconclusive = small, poorly fitted or top-dose-only effect; inactive = flat fitted curve, though single readings scatter.
# Assay: Cytotoxic Profiling in HEK 293 Cell Line of Diverse Libraries Using Quantitative High-Throughput Screening; also: nearly all actives have a fitted effect of over 60% in size
# Settings: HEK 293 viability, ATP luminescence (CellTiter-Glo), 48-72 h; series mostly up to 115 µM; activity change, negative = cytotoxicity: at the top concentration
# Method in brief: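 HEK 293 cells at 250 cells/well were exposed to compounds by pintool transfer for 48 or 72 hr at 37 degree Celsius, 5% CO2. Viability was read as ATP-coupled luminescence with CellTiter-Glo after 10 min at room temperature.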
# % is scaled to controls: 0 for no effect and ±100 for the full control effect; potency is read from the fitted curve at half-maximal effect.
SMILES,"activity change, negative = cytotoxicity",Potency,outcome
COc1ccc(CNC(=O)[C@H]2O[C@H](CCN3CCN(C)CC3)CC[C@@H]2O)cc1,-12% [at 172 µM],–,–
O=C1c2c(nc(COc3ccccc3)n2Cc2ccccc2)NCCN1Cc1cccc(Cl)c1,–,31.6 µM (active),–
O=c1n(CCN2CCN([S+](=O)([O-])c3ccccc3)CC2)nc2n1CCCC2,-11.1%,–,–
COc1ccccc1Nc1ccnc(N2CCC(C(=O)NCc3cccc(Cl)c3)CC2)n1,–,39.8 µM (active),–
COC1CCOC2(CCN(C(=O)c3cnccn3)CC2)C1 (stereo not given),-8.41%,–,–
COCCOCC(=O)N1CCC2(CC1)c1[nH]c3ccc(OC)cc3c1CCN2C,-9.77%,–,–
CCn1cnnc1CC1CCN(C(=O)c2cc(-c3ccc(F)cc3)nc3ccccc23)CC1,-31.2%,–,–
COCCCN(CCC(=O)NCc1ccc(F)cc1)C(=O)c1cc(C)oc1C,-6.59%,–,–
CCCN(CC1CCOC1)C(=O)Nc1cc(C)ccc1OC (stereo not given),4.73%,–,–
O=C(NC[C@H]1Cn2c(-c3ccc(F)cc3)cnc2CO1)C1CC1,-2.09% [at 172 µM],–,–
CC1CCC2(CC1)NC(=O)N(CC(=O)NCc1ccco1)C2=O (stereo not given),4.68%,–,–
CC1=C[C@@H](CNC(C)C)[C@H](C(C)C)C[C@H]1Cc1nnc(-c2ccc(N(C)C)cc2)o1,–,31.6 µM (active),–
O=C1CC(c2ccccc2)N(C(=O)C2CC2)CCCN(C(=O)Cc2cccc(F)c2)CCN1 (stereo not given),2.27%,–,–
COc1cc(SC)ccc1C(=O)N[C@@H]1C=C(C(=O)N[C@H](Cc2ccccc2)C(N)=O)C[C@@H](O)[C@@H]1O,-6.4%,–,–
CCN1C(=O)Cc2cc(C(=O)NCc3cc(OC)ccc3OC)ccc21,-17.2%,–,–
CCN(Cc1cnn(CC)c1)C(=O)C1CCCCC(=O)N1Cc1cccc(OC)c1 (stereo not given),-4.72%,–,–
CN(CCc1cn[nH]c1)c1ccc(-c2nc(-c3ccccc3F)no2)cn1,–,31.6 µM (active),–
O=C(NCC1CC1)C1CCCN(C2CCN(Cc3ccncc3)CC2)C1 (stereo not given),-7.71%,–,–
COc1cc(C)c(CN2CCN3C(=O)CNC(=O)C3C2)cc1C(C)C (stereo not given),-23.9%,–,–
COc1ccc(C2Cn3nnc(-c4noc(-c5ccc(OC)cc5C)n4)c3CO2)cc1 (stereo not given),-11.1%,–,–
COc1ccc(CC(=O)NC2CCN(Cc3ccc(-c4ccccc4OC)cc3)C2)cc1 (stereo not given),–,39.8 µM (active),–
CC1(c2cccnc2)N(Cc2ccccc2)C(=O)OC12CCN(C(=O)c1cccc(Cl)c1)CC2 (stereo not given),-18%,–,–
CS(=O)(=O)N1CCCN(C(=O)Cc2cccc(F)c2)CCNC(=O)CC1c1ccccc1 (stereo not given),-0.201%,–,–
COC[C@H]1NC(=O)CC[C@H]1C(=O)NCc1cccc(C(F)(F)F)c1,2.55%,–,–

SMILES,"activity change, negative = cytotoxicity",Potency,outcome
COCCNC(=O)CC[C@]12CC[C@](C)(O)C[C@H]1C(C)(C)C[C@@H]2NC(=O)c1ccco1,1.79% [at 172 µM],–,–
CSc1cccc(NC(=O)N[C@H]2C[C@@H](C(=O)N[C@@H](CCCNC(=O)CC(C)(C)C)C(N)=O)N(C(=O)CC(C)(C)C)C2)c1,-17.2%,–,–
O=C(NCc1ccccn1)c1ccc2nccn2c1,-8.78% [at 172 µM],–,–
COCCOC1CN(C2CCN(C(=O)C3CCOCC3)CC2)C12CCCCC2 (stereo not given),0.932%,–,–
COc1cc(CNCc2ccc(C)c(F)c2F)ccc1OCC(O)CN1CCC(O)CC1 (stereo not given),–,17.8 µM (active),–
COc1cccc(CC(=O)N2CCC(CC3CC3)(NC(=O)c3ccccc3)CC2)c1,-16.1%,–,–
COc1cccc(CNC(=O)Cn2ccn3nc(-c4ccc(F)cc4)c(CO)c3c2=O)c1,-4.92%,–,–
O=C(O)C[C@@H]1CCN(C(=O)c2ccc(C(F)(F)F)cc2)C[C@@H]1CCN1CCN(c2ccc(F)cc2)CC1,0.723%,–,–
CCCN1C(=O)NC(Cc2nc(-c3cccnn3)no2)C1=O (stereo not given),-0.719%,–,–
O=C(C1CCCC1)N1Cc2ccccc2CC2(CCCCN2CC2CCNCC2)C1 (stereo not given),–,25.1 µM (active),–
COc1ccccc1C(=O)N1CCN(c2cc(C(F)(F)F)ncn2)CC1,-26.2%,–,–
O=S(=O)(c1ccccc1)N1CCC(F)(c2nc(Cc3ccccc3)no2)CC1,–,44.7 µM (active),–
Cc1nc(C)c(C(=O)N2CCC(Oc3ccccc3-c3nc(-c4ccccc4)no3)C2)s1 (stereo not given),–,28.2 µM (active),–
COC(=O)C[C@H]1CN(C(=O)OC(C)(C)C)CCN1,–,–,inactive [at 172 µM]
O=C(NCc1ccc(Cl)nc1)c1cn2c(n1)CN([S+](=O)([O-])c1cccc(C(F)(F)F)c1)CC2,-16.9%,–,–
COc1cccc(CN2Cc3nc(-c4cc(F)cc(F)c4)ccc3OCC2=O)c1,–,63.1 µM (active),–
O=C(NCc1cc2n(n1)CCCN(C1CCCCC1)C2)c1cccc(F)c1,0.948%,–,–
COc1ccc(-c2[nH]nc3ncc(-c4cn[nH]c4)nc23)cc1F,-65.2% [at 172 µM],–,–
COc1ccc(C)cc1NC(=O)CN1C(=O)NC(c2ccccc2Cl)C2=C1COC2=O (stereo not given),-10.9%,–,–
COc1ccc(CNC(=O)[C@@H]2CCC[C@@H](NCc3nccs3)CN(C)C(=O)C2)cc1,-2.3% [at 172 µM],–,–
COc1cccc(C(=O)N2CCN(c3nccc(Nc4ccccc4OC)n3)CC2)c1,-63.1%,–,–
COc1ccccc1C(=O)NCC1COc2ncncc2C(=O)N1Cc1ccccc1 (stereo not given),-0.379% [at 172 µM],–,–
COc1ccc(C(=O)N2CC(c3nnc(-c4ccncc4)o3)C3(CCOCC3)C2)cn1 (stereo not given),–,inactive,–
COCC(=O)Nc1ccc2c(c1)CN(Cc1ccccc1F)C(=O)C(C)O2 (stereo not given),-28.2%,–,–

SMILES,"activity change, negative = cytotoxicity",Potency,outcome
O=C(Nc1ccc(-c2nnc3n2CCCC3)cc1)c1ccccn1,0.901%,–,–
COc1ccc(-n2nc(C3CCN(C(=O)c4ccc(C)cc4)CC3)[nH]c2=O)cc1,-22%,–,–
O=C(NCC(=O)N1CCC(c2ccccc2)CC1)c1ccc(-c2cccc(C(F)(F)F)c2)cc1,-41.8%,–,–
CNc1ncc(C(=O)N[C@@H]2COCC[C@@H]2OCc2c(C)noc2C)cn1,-16.4%,–,–
Cc1cc(Cl)ccc1-c1ccc(CN)cc1,–,31.6 µM (active),–
OCc1ccc(-c2cc(-c3cccnc3)c3cncn3c2)cc1,-4.7% [at 172 µM],–,–
CCc1nc(-c2c3n(c(=O)n(CC(=O)Nc4ccc(C)cc4)c2=O)CCCCC3)no1,3.58%,–,–
O=C(NC1C[C@H]2CC[C@@H](C1)N2S(=O)(=O)c1ccc2c(c1)OCCO2)c1ccc(F)cc1 (stereo not given in full),-20.7%,–,–
CN1C(=O)[C@H]2CN(Cc3ccccc3Cl)C[C@H]2C1=O,-5.39%,–,–
CN(C)C[C@@H]1CN(c2ncccn2)C[C@H]1NC(=O)c1cc(Cl)ccc1F,2.99%,–,–
N#Cc1ccc(CN2CC3CCC(C2)N3c2ccc(C(F)(F)F)cc2)cc1,1.8%,–,–
CN1CCN(C(=O)CC2=C3CCCCC3NC2=O)CC1 (stereo not given),-0.271%,–,–
COc1ccc(C(=O)N2CCC(n3cc(-c4nc(C)no4)nn3)CC2)c(OC)c1,-3.26%,–,–
CN1C(=O)CCC2(CNC(=O)C3CCC3)CCC=C12 (stereo not given),-10.2%,–,–
COc1ccc(C)cc1NC(=O)Cn1nc2n(c1=O)CCCC2,1.29%,–,–
O=C(NCc1ccco1)C1CCCN(c2cnn(Cc3ccccc3)c(=O)c2)C1 (stereo not given),-10.3%,–,–
O=C(Cc1cccnc1)N1CCc2onc(-c3ccc(F)c(F)c3)c2C1,-5.33%,–,–
CN(CC1CCOC1)S(=O)(=O)c1ccccc1C(F)(F)F (stereo not given),-3.67%,–,–
CCCCCC(=O)N1CC[C@H]2COC(=O)N2c2cc(F)ccc2C1,-1.72% [at 172 µM],–,–
O=C(C1Cn2cccc2C(=O)N1Cc1ccccc1)N1CCOCC1 (stereo not given),-8.46%,–,–
COc1cccc(-c2ccc(CN3CCCC3C(=O)NCc3ccccc3Cl)cc2)c1 (stereo not given),–,31.6 µM (active),–
CNC(=O)[C@@H]1CN(C(=O)Cn2c(=O)oc3ccccc32)C[C@H]1c1nc(C)no1,-8.64%,–,–
COc1ccc(CNC(=O)C2CCCCN2Cc2ccc(-c3ccccc3OC)cc2)cc1 (stereo not given),–,31.6 µM (active),–
CCOC(=O)C1CC1CN1CCCC12Cc1ccccc1CNC2=O (stereo not given),-17.2%,–,–

SMILES,"activity change, negative = cytotoxicity",Potency,outcome
CC(=O)N1CCC2(CC1)CN(C(=O)Cc1cccc(Cl)c1)CCO2,0.172%,–,–
Cc1ccc(-c2nc(C3CC(=O)N(c4ccc(Cl)cc4)C3)no2)cc1C (stereo not given),-27.1%,–,–
CCOc1ccccc1NC(=O)CC[C@H]1NC(=O)c2ccccc2NC1=O,1.93%,–,–
C=C(C)CCC(C)N1CCC(N2CCC(C(=O)NCc3ccccn3)CC2)CC1 (stereo not given),-4.18%,–,–
O=C(NCc1cccnc1)C1CCCN(c2ccnc3ccnn23)C1 (stereo not given),-27.3%,–,–
CCn1ccc(C(=O)N2C[C@@H](F)C[C@H]2C(=O)N2CCCCC2)n1,5.92%,–,–
COc1cccc(N2CCN(C(=O)C3(c4ccc(NC(C)=O)cc4)CCC3)CC2)c1,-13.8%,–,–
CN1CCN(C(=O)C(C)(C)Oc2nn(Cc3cccc(Cl)c3)c3ccccc23)CC1,–,70.8 µM (active),–
O=C(Nc1ccccc1Br)N1CCC2(CC1)SCC(=O)N2Cc1ccco1,-26.1%,–,–
CC(C)(C)c1cc(CC2(NCc3ccc(C#N)cc3)COC2)no1,-28.2% [at 172 µM],–,–
CC(=O)NC[C@@H]1C=C(C)[C@H](CC(=O)N2CCCC2)C[C@H]1C(C)C,3.61% [at 172 µM],–,–
O=c1[nH]c(C2CCN(Cc3ccc(F)cc3)CC2)nn1Cc1ccccc1,-21.8%,–,–
Cc1ccncc1C(=O)N1[C@@H]2CC[C@H]1CC(NC(=O)c1ccc(F)cc1)C2 (stereo not given in full),–,–,inactive
COc1ccc(CC(=O)N2CCC(C(=O)N3CCC(N4Cc5ccccc5C4=O)CC3)CC2)cc1,-9.54%,–,–
COc1ccccc1NC(=O)C1c2ccccc2C(=O)N(CC(C)C)C12CCCC2 (stereo not given),–,70.8 µM (active),–
O=C(Cc1cccc(F)c1)Nc1cnc(-c2cccnc2)nc1,-0.423%,–,–
CC(C)Cc1cc(CNc2nc(C(C)(C)C)nc3c2cnn3C)no1,–,35.5 µM (active),–
COc1ccccc1-c1onc(C)c1C(=O)NCc1ccc(Cl)cc1,-27.2%,–,–
O=C(NC1CCCc2c1[nH]c1c(Cl)cccc21)c1ccco1 (stereo not given),–,44.7 µM (active),–
COc1ccc(CN2C[C@H](O)C[C@H]2c2nc(-c3ccc4c(c3)OCO4)no2)c(OC)c1OC,-15.4%,–,–
Cc1ccc(-c2cc(C(=O)N3CCOCC3)c3cnn(C)c3n2)c(C)c1,-12.7%,–,–
COCCn1ncc(N2CCCC(CC(=O)Nc3ccc(C)cc3)C2)cc1=O (stereo not given),12.4%,–,–
CN(C)c1ccc2ncc(Nc3ccccc3F)n2n1,–,112 µM (active),–
